Screening data (PubChem)
Sm TGR block – inhibitors of Schistosoma mansoni thioredoxin glutathione reductase; Q962Y6; purified TGR, DTNB reduction, TNB absorbance 405 nm; Potency, µM (top dose mostly 114 µM), without a hit: at the highest dose activity change, negative = inhibition, actives largely listed as inhibitors; 360,000 tested, 3% active; AID 485364; also: potency is read from the fitted curve at half-maximal effect; nearly all actives have a fitted effect of over 60% in size
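TGR 20 nM + NADPH 100 uM (dispensed conc.), cpd preinc 15 min RT; start with NADPH (500 uM addition) then DTNB (15 mM addition). Kinetic TNB absorbance, 405 nm filter. Four-parameter Hill fit across titration.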
Vaccinia Venus – inhibitors of vaccinia virus (Venus reporter); AID 720580; Vaccinia virus Venus reporter expression, fluorescence; Potency, µM (series often up to 36.5 µM), without a hit: at the top dose activity change, negative = inhibition, actives largely listed as inhibitors; 330,000 tested, 0.46% active; calls by dose curve; tested in A549 cells; also: potency is read from the fitted curve at half-maximal effect; nearly all actives have a fitted effect of over 30% in size
Vaccinia mCherry – vaccinia inhibition (mCherry reporter); Vaccinia virus mCherry reporter infection, fluorescence; Potency, µM (series often up to 36.5 µM), for the others: at the top dose activity change, negative = inhibition, hits mostly inhibitors; 310,000 tested, 0.63% active; calls by dose curve; tested in A549 cells; also: potency is read from the fitted curve at half-maximal effect; nearly all actives have a fitted effect of over 35% in size
FMDV inh – foot and mouth disease virus antiviral activity; FMDV antiviral cell-based qHTS; Potency, µM (series often up to 57.9 µM), for inactives: at the top dose activity change, negative = inhibition, actives largely listed as inhibitors; 410,000 tested, 1.2% active; calls by dose curve; tested in HEK293T cells; also: read-out not given here; potency is read from the fitted curve at half-maximal effect; nearly all actives have a fitted effect of over 45% in size
HCMV antiviral – inhibitors of human cytomegalovirus; AID 1259415; 410,000 tested, 4.5% active; HFF cells, HCMV-luciferase reporter, 72 h; active compounds read low; activity change, negative = inhibition, % at 57.5 µM; in the data active = activity change below about -60%; inconclusive = no clear call, values can overlap the other calls; inactive = above about -39%
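Compounds were evaluated in HFFs infected with an HCMV luciferase reporter virus (MOI 1 PFU/cell). Luciferase in lysates collected 72 h post infection served as the replication measure.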
HCV inh – blocks hepatitis C virus | Huh7.5.1 HCVcc-Cre infection, luciferase reporter, 44 h | AID 651820 | Potency, µM (highest dose often 41.8 µM), without a hit: top-dose activity change, negative = inhibition, hits mostly inhibitors | 340,000 tested, 3.4% active; also: potency is read from the fitted curve at half-maximal effect
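HCVcc-Cre virus at an moi near 0.5 was added right after compound to cells cultured 4 h from seeding (1,000 cells/well). Luciferase activity was determined 44 h later, 15 min after substrate addition at RT.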
* = called active by the depositor; [ ] = remark or other dose. Rows were chosen to be rich in hits. Some 9.3% of all compounds tested hit in one or more screens of this group. Unless noted, calls follow the shape of the dose curve; as a rule, active = well fitted curve in the direction sought with a large enough effect; inconclusive = small, poorly fitted or top-dose-only effect, or another doubt; inactive = no such curve, though single readings can be large; an effect the other way counts as inactive or inconclusive. % is scaled to controls: 0 for no effect and ±100 for the full control effect.

Screening COc1ccc(CNS(=O)(=O)c2c(C(=O)N3CCCCCC3)c(C)n(C)c2C)cc1 returned Sm TGR block -0.6%, Vaccinia Venus -1.2%, Vaccinia mCherry inactive, FMDV inh 17.7%, HCMV antiviral -7.1 and HCV inh 26.4%.
`CCn1c(=O)cc(C(=O)OC)sc1=Nc1ccc(F)c(F)c1` gave Sm TGR block 11.3%, Vaccinia Venus -9.5%, Vaccinia mCherry inconclusive, FMDV inh 31.6µM*, HCMV antiviral 146.1 and HCV inh 12.6µM*.
For COc1cc(/C=N/NC(=O)c2nnn(-c3nonc3N)c2C(C)C)ccc1OCc1ccccc1 the results were Sm TGR block 6.4%, FMDV inh inconclusive, HCMV antiviral -29.5 and HCV inh 14.1µM*.
Screening C=CCN1CN=C(NS(=O)(=O)c2ccc(NC(C)=O)cc2)NC1 returned Sm TGR block 11.1%, FMDV inh 3.6%, HCMV antiviral -20.2 and HCV inh 9.3%.
Cc1c(OC(=O)c2ccc([N+](=O)[O-])cc2)c2c(c[n+]1C)COC(C)(C)OC2 was read as Sm TGR block -35.1%, Vaccinia Venus -6.7%, FMDV inh 2.1% and HCV inh -3.0%.
For CCOc1ccc(NC(=O)CCC(=O)N/N=C(\C)c2cccs2)cc1 the results were Sm TGR block 31.2%, FMDV inh 24.2%, HCMV antiviral 23.4 and HCV inh -1.1%.
COc1ccc(C(=O)Nc2nc(-c3nnn(-c4ccc(F)cc4F)c3C)ns2)cc1 was read as Sm TGR block 1.9%, Vaccinia Venus inconclusive, Vaccinia mCherry inconclusive, FMDV inh inconclusive and HCMV antiviral -103.8*.
Screening Cc1cc(N2CCN(C(=O)c3ccco3)CC2)n2nc(-c3cccc(F)c3)cc2n1 returned Sm TGR block inconclusive, FMDV inh inconclusive, HCMV antiviral -63.1* and HCV inh 10µM*.
Cc1ccc(S(=O)(=O)CCC(=O)NCCN2C(=O)S/C(=C/c3ccc(F)cc3)C2=O)cc1 was read as Sm TGR block 4.8%, Vaccinia Venus -18.8%, Vaccinia mCherry -9.9%, FMDV inh 14.2%, HCMV antiviral -7.1 and HCV inh inconclusive.
`CCn1c(SCC(=O)NC2CC2)nc2ccccc21` gave Vaccinia Venus -11.4%, Vaccinia mCherry -15.3%, FMDV inh -19.7% and HCMV antiviral 13.3.
For COCCCNC(=O)c1ccc(N(C)S(C)(=O)=O)cc1 the results were Sm TGR block 28.2µM*, Vaccinia Venus -7.9%, Vaccinia mCherry -9.2%, HCMV antiviral -8.6 and HCV inh -2.1%.
`Cc1nn(-c2ccccc2)c2sc(C(=O)NCCN3CCOCC3)cc12` gave Sm TGR block -15.5%, Vaccinia Venus -18.5%, Vaccinia mCherry -23.9%, FMDV inh 0.2%, HCMV antiviral 82.2 and HCV inh 2.24µM*.
Screening CCOc1ccc(NC(=O)CC2C(=O)N(c3ccccc3)C(=O)N2Cc2ccco2)cc1 (stereo unspecified) returned Sm TGR block 44.7µM*, Vaccinia Venus -10.6%, Vaccinia mCherry -6.1%, FMDV inh -14.6%, HCMV antiviral -21.6 and HCV inh -26.6%.
Screening Cc1ccc(-c2onc(C)c2C)cc1S(=O)(=O)N1CCOc2ccccc21 returned Sm TGR block -9.9%, FMDV inh 0.0%, HCMV antiviral active and HCV inh inconclusive.
For COc1ccc(CNC(=O)CSc2nnc3c(n2)[nH]c2ccc(F)cc23)cc1 the results were Sm TGR block -16.4%, Vaccinia Venus 3.2%, Vaccinia mCherry 21.5%, FMDV inh -9.5%, HCMV antiviral -70.7* and HCV inh -7.5%.
Cc1cccc(N(CC(=O)N2CCCC2)S(=O)(=O)c2ccccc2)c1 was read as Sm TGR block 3.5%, FMDV inh -10.0%, HCMV antiviral 30.5 and HCV inh 12.4%.
For COc1ccccc1NC(=O)COC(=O)c1ccc(S(=O)(=O)NCc2ccco2)cc1 the results were Sm TGR block inconclusive, Vaccinia Venus 0.1%, FMDV inh -7.5%, HCMV antiviral 40.5 and HCV inh 7.8%.
`COc1cc(Cl)c(C)cc1NC(=O)c1ccccc1NC(=O)CN1CCN(c2ccccn2)CC1` gave FMDV inh -29.1%, HCMV antiviral -95.2* and HCV inh inconclusive.
For C/C(=N\NC(=O)C1CCCN(S(=O)(=O)c2ccccc2)C1)c1ccccn1 (stereo unspecified) the results were Sm TGR block -0.1%, Vaccinia Venus inconclusive, Vaccinia mCherry inconclusive, FMDV inh inconclusive, HCMV antiviral -92.6* and HCV inh inconclusive.
`OC(C#CCN1CCOCC1)c1cccs1` (stereo unspecified) gave Sm TGR block 28.2µM*, Vaccinia Venus -4.3%, Vaccinia mCherry -13.8%, FMDV inh 6.5%, HCMV antiviral 1.7 and HCV inh 20.6%.
For CCN(CC)CCOC(=O)c1ccc(NC(=O)CSc2cc(=O)n(CC)c3ccccc23)cc1 the results were Sm TGR block 8.2%, Vaccinia Venus -5.7%, Vaccinia mCherry -11.5%, FMDV inh -17.1% and HCMV antiviral 62.0.
Screening CN(C)c1ccc(C=C2C(=O)c3ccccc3C2=O)cc1 returned Vaccinia Venus -4.2% and Vaccinia mCherry 34.4%.
COc1ccc(N2C(=O)C3CCCN3C2c2ccccc2F)cc1 (stereo unspecified) was read as Sm TGR block 0.0%, Vaccinia Venus -11.7%, Vaccinia mCherry -14.7%, FMDV inh -1.6%, HCMV antiviral -2.7 and HCV inh 7.0%.
Screening Oc1ccccc1-c1cc(C(F)(F)C(F)F)nc(-c2ccccc2)n1 returned Sm TGR block 89.1µM*, FMDV inh 0.1%, HCMV antiviral -11.6 and HCV inh inconclusive.
Screening COc1ccc(NC(=S)Nc2ccc(F)cc2)c(OC)c1 returned Vaccinia Venus -18.3%, Vaccinia mCherry -22.9%, FMDV inh 16.9%, HCMV antiviral -6.6 and HCV inh 15.2%.
`CCCNc1nc(C)nc2c1cnn2CCc1ccccc1` gave Sm TGR block 6.3%, Vaccinia Venus -20.9%, Vaccinia mCherry -12.2%, FMDV inh 21.2%, HCMV antiviral 7.8 and HCV inh inconclusive.
Cc1cc(Cl)c(C)c(S(=O)(=O)N2CCN(CC(=O)N3CCOCC3)CC2)c1Cl was read as Sm TGR block -8.4%, FMDV inh -19.5%, HCMV antiviral active and HCV inh inconclusive.
CCN1C(=O)[C@H]2[C@@H](c3ccc(-c4ccc5c(c4)OCO5)c(OC)c3)N[C@@](C)(C(=O)OC)[C@H]2C1=O was read as Vaccinia Venus -11.2%, Vaccinia mCherry inactive, FMDV inh -18.9%, HCMV antiviral -28.5 and HCV inh 3.16µM*.
